13 molecules from PubChem BioAssay (EPA / NIEHS) can be followed below.

Molecules are shown by their SMILES. Where “and” joins values, the source holds several entries; their conditions need not be identical. Equal entries are not always repeated. Some structures have more than one record in an assay (separate samples or runs), and their calls can disagree. Calls of active or inactive are those of the source. The calls were made as follows: active = hit-call score of the fitted dose curve at least 0.9, where 1 is the maximum; inactive = score below 0.9.

Assay [1] is described as follows: APR_HepG2_CellCycleArrest_24hr: Apredica 24-hour HepG2 Assay for Cell Cycle Arrest (AID 2282905).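 Also: cell cycle arrest scored as ratio of 2N to 4N nuclear DNA content.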 The note with it: imaging, actives raise or lower the signal. An outline of the steps:
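HepG2 cells were exposed to compounds at 0.39–200 uM (ten concentrations, duplicate) in 0.5% v/v DMSO for 24 hr. After formaldehyde fixation and Triton permeabilization, Hoechst 33342-stained nuclei were imaged at 20x; DNA content was quantified, with bidirectional fitting against DMSO.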

A short description of assay [2]: APR_HepG2_StressKinase_1hr: Apredica 1-hour HepG2 Assay for Stress Kinase (AID 2282906). The settings on record: HepG2 stress kinase (phospho-c-Jun) imaging, actives raise or lower the signal. An outline of the steps: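 HepG2 cells dosed 0.39-200 uM (0.5% DMSO) for 1 h, then formaldehyde-fixed. Stress kinase read by phospho-c-Jun immunofluorescence using high-content imaging; bidirectional fit vs DMSO.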

A short description of assay [3]: APR_HepG2_NuclearSize_24hr: Apredica 24-hour HepG2 Assay for Nuclear Size (AID 2282907). The settings on record: high-content imaging, actives raise or lower the signal. An outline of the steps:
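HepG2 human liver cells were exposed for 24 hr to compounds at 0.39–200 uM (ten concentrations, duplicate) in 0.5% v/v DMSO. They were then formaldehyde-fixed, Triton-permeabilized and Hoechst 33342-stained, and nuclear diameter was imaged at 20x. Bidirectional fits were made against DMSO.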

Assay [4] can be described thus: APR_HepG2_CellLoss_24hr: Apredica 24-hour HepG2 Assay for Cell Loss (AID 2282908).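 As to AC50: fit in both directions so a hit may be cell loss or gain.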 The note with it: high-content imaging. An outline of the steps: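 Compounds were tested at 0.39–200 uM in duplicate with 0.5% v/v DMSO final. Cells were then fixed in 3.7% formaldehyde, Hoechst 33342 nuclei were imaged at 20x by HCS, and cell number was fitted bidirectionally against DMSO.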

The nature of assay [5]: APR_HepG2_MicrotubuleCSK_24hr: Apredica 24-hour HepG2 Assay for Microtubule CSK Stabilty (AID 2282909). The note with it: HepG2 microtubule cytoskeleton imaging, actives raise or lower the signal. An outline of the steps: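 HepG2 cells exposed 24 h to compounds at 0.39–200 uM (duplicate, 0.5% v/v DMSO final), then fixed, permeabilized and immunostained for alpha-tubulin with Hoechst 33342. Cytoskeleton imaged at 20x; bidirectional fit versus DMSO baseline.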

Assay [6] can be described thus: APR_HepG2_MitoticArrest_24hr: Apredica 24-hour HepG2 Assay for Mitotic Arrest (AID 2282910). The settings on record: high-content imaging, actives raise or lower the signal. An outline of the steps: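 HepG2 human liver cells were exposed to compounds at 0.39–200 uM (10 concentrations, duplicate) in 0.5% v/v DMSO for 24 hr, then fixed and immunostained for phospho-histone H3 with Hoechst 33342. Mitotic arrest came from HCS fluorescent imaging, fitted bidirectionally against DMSO.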

Assay [7] is described as follows: APR_HepG2_MitoMembPot_24hr: Apredica 24-hour HepG2 Assay for Mitochondrial Membrane Potential (AID 2282911). The note with it: imaging, actives raise or lower the signal. An outline of the steps: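 HepG2 cells exposed 24 h to 0.39–200 uM compounds in duplicate, 0.5% v/v DMSO final. MitoTracker Red CMXRos 250 nM loaded 30 min before formaldehyde fixation; high-content imaging at 20x, bidirectional fit versus DMSO.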

Assay [8] can be described thus: APR_HepG2_MitoMass_24hr: Apredica 24-hour HepG2 Assay for Mitochondrial Mass (AID 2282912). The note with it: high-content imaging, actives raise or lower the signal. An outline of the steps:
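Human HepG2 liver cells were exposed for 24 hr to compounds at 0.39–200 uM (duplicates, 0.5% v/v DMSO final). They were stained live with 250 nM MitoTracker Red CMXRos for 30 min, fixed in 3.7% formaldehyde, and imaged by HCS fluorescence; signals were fitted bidirectionally against DMSO.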

Assay [9] is described as follows: APR_HepG2_p53Act_24hr: Apredica 24-hour HepG2 Assay for p53 Activation (AID 2282913).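 Also: p53 protein immunofluorescence averaged per cell in HepG2 with Hoechst nuclei.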 The note with it: high-content imaging, actives raise or lower the signal. An outline of the steps:
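HepG2 cells exposed 24 h to compounds at 0.39–200 uM in duplicate, 0.5% v/v DMSO final; fixed, permeabilized, stained with anti-p53 antibody and Hoechst 33342; fluorescence imaging; bidirectional curve fit versus DMSO.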

The nature of assay [10]: APR_HepG2_CellCycleArrest_72hr: Apredica 72-hour HepG2 Assay for Cell Cycle Arrest (AID 2282914). The settings on record: high-content imaging, actives raise or lower the signal. An outline of the steps:
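HepG2 cells exposed 72 h in duplicate to 0.39–200 uM compound, 0.5% DMSO final. Formaldehyde-fixed, Hoechst 33342-stained nuclei imaged at 20x, six fields per well; DNA content per valid cell quantified by cell-cycle image analysis, bidirectional fit versus DMSO.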

With `Oc1cc(Cl)ccc1Oc1ccc(Cl)cc1Cl`, the AC50 in assay [1] was 9.18 µM (active) and 20.4 µM (active); in assay [3] it was 63.9 µM (active); in [4] it was 90.7 µM (active) and 70.9 µM (active) and 12.8 µM (active); in assay [5], 98.5 µM (active) and 33.3 µM (active); in assay [6], 61.6 µM (active) and 63.6 µM (active); in assay [7], 97.9 µM (active) and 4.39 µM (active). For the same molecule, the AC50 in assay [8] is 177 µM (active) and 59 µM (active); in [9] it was 28.4 µM (active); in assay [10], 18.9 µM (active) and 11.6 µM (active). In addition, the outcome in assay [1], in [2], in assay [3], in [5], in [6] and in assay [7] was inactive. For the same molecule, the molecule was classed as inactive in assay [8], in [9] and in assay [10].

Consider `COC(=O)c1ccccc1S(=O)(=O)NC(=O)Nc1nc(C)nc(OC)n1`, for which the outcome in assay [1], in assay [2], in assay [3], in assay [4], in assay [5] and in assay [6] was inactive. The molecule was classed as inactive in assay [7], in [8], in assay [9] and in [10].

Turning to `COC(=O)c1ccccc1CS(=O)(=O)NC(=O)Nc1nc(OC)cc(OC)n1`, the call in assay [1], in assay [2], in assay [3], in assay [4], in assay [5] and in assay [6] was inactive. Further, the molecule was classed as inactive in assay [7], in assay [8], in [9] and in [10].

As to `CCS(=O)(=O)c1cccnc1S(=O)(=O)NC(=O)Nc1nc(OC)cc(OC)n1`, the molecule was called inactive in [1], in [2], in assay [3], in assay [4], in assay [5] and in [6]. The molecule was classed as inactive in [7], in assay [8], in assay [9] and in [10].

For `O=C(O)COc1ccc(Cl)cc1Cl`, the outcome in assay [1], in assay [2], in [3], in [4], in assay [5] and in [6] was inactive. In addition, the outcome in assay [7], in [8], in [9] and in assay [10] was inactive.

For the molecule `COP(=S)(OC)Oc1ccc(SC)c(C)c1`, the molecule was called inactive in [1], in assay [2], in assay [3], in [4], in [5] and in assay [6]. Besides, the result in assay [7], in [8] and in assay [9] was inactive. In assay [10], the concentration at half-maximal activity (AC50) was 54.3 µM (active).

Turning to `O=C(Nc1ccccc1)Nc1cnns1`, the result in assay [1], in [2], in assay [3], in assay [4], in [6] and in [7] was inactive. Moreover, the molecule was called inactive in assay [8], in assay [9] and in assay [10]. Besides, the AC50 in assay [5] was 68.9 µM (active).

For `CCC(C)(C)C(=O)OC1=C(c2ccc(Cl)cc2Cl)C(=O)OC12CCCCC2`, the concentration at half-maximal activity (AC50) in assay [1] was 60.2 µM (active); in assay [4], 137 µM (active); in assay [5] it was 100 µM (active). Also, the call in [2], in [3], in assay [6], in assay [7], in assay [8] and in assay [9] was inactive. Moreover, the call in [10] was inactive.

In the case of `O=C1c2ccccc2C(=O)N1SC(Cl)(Cl)Cl`, the outcome in [1], in assay [2], in [3], in assay [4], in assay [5] and in [6] was inactive. The molecule was called inactive in assay [7], in assay [8], in [9] and in [10].

As for `CCCN(CCOc1c(Cl)cc(Cl)cc1Cl)C(=O)n1ccnc1`, the AC50 is 101 µM (active) in assay [1] and 103 µM (active) in assay [4]. Besides, the outcome in assay [2], in assay [3], in [5], in assay [6], in [7] and in [8] was inactive. In addition, the call in assay [9] and in assay [10] was inactive.

In the case of `[2H]C1([2H])[n+]2ccccc2-c2cccc[n+]2C1([2H])[2H]`, the call in [1], in assay [2], in [3], in [4], in assay [5] and in assay [6] was inactive. In addition, the result in assay [7], in assay [8] and in assay [9] was inactive. The AC50 in assay [10] is 75.1 µM (active).

On to `CCOc1nc(NC)nc(NC(=O)NS(=O)(=O)c2ccccc2C(=O)OC)n1`, for which the outcome in [1], in assay [2], in [3], in assay [4], in assay [5] and in [6] was inactive. The outcome in assay [7], in assay [8], in [9] and in assay [10] was inactive.

For the molecule `N#Cc1c(Cl)c(Cl)c(Cl)c(C#N)c1Cl`, the molecule was called inactive in [1], in [3], in [4], in assay [5], in [6] and in [7]. In addition, the molecule was called inactive in [8], in [9] and in [10]. In addition, the AC50 in [2] is 1.94 µM (active).
